Compounds with a hit are over-represented: about 3.4% of the library has one in this group of screens.
GPR151 ag: activators of human GPR151, primary screen, cell-based, PathHunter beta-arrestin, luminescence; G-protein coupled receptor 151 (Homo sapiens), Q8TDV0; PathHunter beta-arrestin GPR151 cells; activation, % at 11.2 µM; 1% of 650,000 active; AID 1508602, 2020; in the data active = activation above about 4.9%
Target sequence (Q8TDV0 whole entry, looked up): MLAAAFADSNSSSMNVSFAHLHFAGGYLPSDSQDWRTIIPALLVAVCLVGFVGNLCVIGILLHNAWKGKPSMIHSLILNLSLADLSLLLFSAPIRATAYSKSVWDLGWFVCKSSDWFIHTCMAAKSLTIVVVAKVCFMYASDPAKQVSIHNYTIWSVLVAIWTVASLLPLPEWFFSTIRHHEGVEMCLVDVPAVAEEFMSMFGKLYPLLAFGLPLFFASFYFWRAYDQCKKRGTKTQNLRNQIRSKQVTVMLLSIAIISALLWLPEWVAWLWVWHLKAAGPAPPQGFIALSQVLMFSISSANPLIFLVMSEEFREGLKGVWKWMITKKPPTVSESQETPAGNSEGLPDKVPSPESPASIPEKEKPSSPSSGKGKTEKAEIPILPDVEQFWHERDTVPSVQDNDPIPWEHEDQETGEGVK
TEAD-YAP block: TEAD-YAP interaction inhibition, primary screen, TEAD-YAP interaction inhibitor project, luminescence, HEK-TIYL cells; inhibition, % at 9.12 µM; TEAD-Gal4/YAP UAS-luciferase luminescence; 1.4% of 640,000 active; AID 1259422, 2018; in the data active = inhibition above about 32%
FBW7 activator: FBW7 E3 ligase activators, primary screen, biochemical, AlphaScreen, human; F-box/WD repeat-containing protein 7 (Homo sapiens), Q969H0; AlphaScreen FBW7–phospho-cyclin E peptide binding, activator screen; normalized activity (activation), % at 26.1 µM; 0.13% of 650,000 active; AID 1259310, 2017; in the data active = normalized activity above about 1.9%;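 note: purified mutant Fbw7 with reduced substrate affinity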
MITF primary: MITF inhibitors, primary screen, biochemical, AlphaScreen, human | Microphthalmia-associated transcription factor (Homo sapiens), O75030 | AlphaScreen MITF homodimerization, bead proximity signal | inhibition, % at 2.6 µM | 0.91% of 650,000 active | AID 1259374, 2018; in the data active = inhibition above about 50%
Each line names hits and unclear results; the compound was inactive in the other large screens; ! = not confirmed by another sample.

O=C(CN1CCN(CC(=O)c2ccc(O)c(O)c2)CC1)Nc1ccccc1Cl	MITF primary 89
Cc1ncc(CO)c(/C=N/NC(=O)COc2ccccc2)c1O	none
COc1ccc(C(=O)[C@@H]2[C@@H](c3ccsc3)C(C#N)(C#N)[C@H]3C=Cc4ccccc4N23)cc1	TEAD-YAP block 60
C=CCNC(=S)NNc1nc(Nc2ccccc2)nc(N2CCCCC2)n1	TEAD-YAP block 34
O=C(Cc1ccc(F)cc1)Nc1cc(-n2ccnc2-c2ccccc2)ccn1	TEAD-YAP block 39.3
CC1(C)C(N(O)C(=O)NC2CCCCC2)N(C2CCCCC2)C(=O)N1CCC1=CCCCC1 (centres undefined)	none
CC(=O)c1cn(CC(=O)Nc2ccc(C)cc2C)c2ccccc12	TEAD-YAP block 40
Cc1cc(C)c(CSc2nnnn2-c2ccc(C(N)=O)cc2)c(C)c1	TEAD-YAP block 61.1
Cc1cnc(CNc2cc(-c3ccccc3F)nc(-c3cccnc3)n2)nc1	TEAD-YAP block 43
Fc1ccccc1-c1cnc2ccc(NCc3ccco3)nn12	TEAD-YAP block 39
CC(=O)c1cccc(-c2nc(NCCO)c3ncn(C(C)C)c3n2)c1	TEAD-YAP block 55
OCCNc1nc(Nc2ccccn2)nc2c1ncn2-c1ccccc1	TEAD-YAP block 34
CCC1=Nc2cc(C(=O)NCC(OC)OC)ccc2Sc2ccccc21	TEAD-YAP block 36
COc1ccc2c(c1)COC1(CCN(C(=O)Nc3c(C)noc3C)CC1)O2	none
Cc1nc2ccccc2nc1CN1CCC2(CC1)CC2C(=O)N(C)Cc1cscn1 (centres undefined)	none
COc1cc(C(=O)N/N=C(\C)c2ccc(N)cc2)cc(OC)c1OC	TEAD-YAP block 49
CCC(C)N(CC(=O)Nc1cccc(C)c1C)C(=O)CCl (centres undefined)	TEAD-YAP block 69.4
CNc1c2ccccc2nc2ccccc12	TEAD-YAP block 70.9
COc1ccc(-c2cc(C(=O)Nc3ccc(OC)cc3OC)c3ccccc3n2)cc1	none
COc1ccccc1NC(=O)COc1ccccc1C(N)=O	none
Cc1ccnc(NC(c2ccc(C(C)C)cc2)c2ccc3cccnc3c2O)c1 (centres undefined)	TEAD-YAP block 53
FC(F)(F)c1ccc(Nc2nc(NC3CC3)c3ncn(-c4ccccc4)c3n2)cc1	none
CCOc1cc(/C=C2/C(=N)N3N=C(C(F)(F)F)SC3=NC2=O)ccc1OCCOc1ccccc1Cl	none
COc1nc(N(C)S(=O)(=O)c2ccccc2)nc(C)c1Cl	none
CCCCCCCc1c2c(C)c(C(=O)OCC)nc-2cc2n1CC(C)=C2C	TEAD-YAP block 42
CCS(=O)(=O)c1ncc(Cl)c(C(=O)Nc2ccccc2F)n1	none
Cc1cnc(-c2c(C)noc2C)nc1NCCc1ccc(O)cc1	none
c1cn(-c2ccc(Nc3nccc(-c4cncc(N5CCOCC5)c4)n3)cc2)cn1	TEAD-YAP block 78
CC(=O)c1c(C)[nH]c(C(=O)N2CCN(c3ccc(F)cc3)CC2)c1C	none
COc1ccc(-c2cn3cc(-c4ccccc4)nc3n2C)cc1	TEAD-YAP block 97.0
CN1C/C(=C/c2cccnc2)C(=O)/C(=C/c2cccnc2)C1	TEAD-YAP block 74
N=C1S/C(=C/c2ccc(-c3cccc(F)c3)o2)C(=O)N1c1nccs1	none
Cc1cccc(/C=C2\SC(=S)N(CCC(=O)O)C2=O)c1	TEAD-YAP block 33.9
COC(=O)c1ccc(NC(=O)/C(=C/c2cccc([N+](=O)[O-])c2)NC(=O)c2cc(Cl)ccc2OC)cc1	none
O=C(NCCc1ccc(O)cc1)c1csc(Nc2ccccn2)n1	none
CCOc1ccccc1NC(=O)CSc1nc2cc3c(cc2cc1C#N)OCCO3	TEAD-YAP block 53
COc1ccc(Cl)cc1NC(=S)N(CCCN1CCCC1)Cc1ccco1	none
COc1ccc(NS(=O)(=O)c2ccc(-n3cccn3)cc2)cc1OC	TEAD-YAP block 40
O=c1c2ccccc2cnn1-c1nc2ccccc2[nH]1	TEAD-YAP block 94
COc1ccc(/C=N/Nc2ccc([N+](=O)[O-])cc2[N+](=O)[O-])c(O)c1	none
CC1CCc2nc(NC(=O)CSc3nc4ccccc4o3)sc2C1 (centres undefined)	TEAD-YAP block 67
O=C(Nc1ccc(Cl)cc1)c1c(Cl)nsc1Cl	TEAD-YAP block 76
Nc1ccc(NS(=O)(=O)c2ccc(F)c(F)c2)cc1	none
CCN1CCN(Cc2ccc(OC)c3ccccc23)CC1	none
COCCNc1ccc2ncc(-c3ccccc3F)n2n1	TEAD-YAP block 49
Cc1ccc(COc2ccccc2/C=C2/C(=O)ON=C2c2ccccc2)cc1	MITF primary 54.1
CCCNC(=O)C(=O)NCC1CCCN1S(=O)(=O)c1ccc(C)cc1 (centres undefined)	none
Cc1ccc(Nc2ccc(NC(=O)Cc3ccccc3)cc2)nn1	none
COc1cc(OC)c(NC(=O)C2c3ccccc3C(=O)N(C)C2c2ccc(OC)c(OC)c2)cc1Cl (centres undefined)	none
COc1ccc2c(CNC3CCCC(C)C3C)c(C(=O)O)n(Cc3ccc(F)cc3)c2c1 (centres undefined)	none
COc1cccc(CN2CCN(Cc3ccccc3Br)CC2)c1OC	none
CC1CCC(C(C)C)C(OC(=O)Cn2c[n+](CC(=O)OC3CC(C)CCC3C(C)C)c3ccccc32)C1 (centres undefined)	none
O=C(Oc1ccc(Br)cc1)c1ccc(N2C(=O)C3C4C=CC(C4)C3C2=O)cc1 (centres undefined)	none
O=C(c1ccc2c(=O)n(-c3ccccc3F)c(=S)[nH]c2c1)N1CCCCC1	TEAD-YAP block 33
CCN(CCCNC(=O)CCCn1c(=S)[nH]c2cc3c(cc2c1=O)OCO3)c1ccccc1	none
CC1CCN(C(=O)CSc2nc3cc4c(cc3cc2C#N)OCCO4)CC1	none
Brc1cccc(-c2nc3ccccc3[nH]2)c1	FBW7 activator 1.9
O=C(Nc1nc2ccc(-c3cn[nH]c3)cc2s1)C1CNCC1c1ccccc1 (centres undefined)	TEAD-YAP block 54
O=C(CCC(=O)c1ccccc1)NCCOc1ccccc1	none
Clc1c(OCCN2CCOCC2)ccc2ccccc12	none
CN(CCO)C1CCc2c(sc3ncn(CC4CCCCC4)c(=O)c23)C1 (centres undefined)	TEAD-YAP block 49
CC(C)N(CCNc1nc(-c2cccc(N)c2)nc2c1ncn2-c1ccsc1)C(C)C	TEAD-YAP block 59
CCOC(=O)c1c(NC(=O)CN(C)C)sc2c1CC(C)(C)NC2(C)C	none
O=C1N[C@@H](COCc2ccccc2)C(=O)N2C[C@@H](NCc3cnn(-c4cccc(F)c4)c3)C[C@@H]12	none
N#Cc1c(NCCN)nc(-c2ccco2)c2c1CCCC2	TEAD-YAP block 34
COc1cccc(C2=NC(C(C)C)NC(c3cc(Br)ccc3O)C2)c1 (centres undefined)	TEAD-YAP block 35
COc1cccc(/C=N/NC(=O)c2cc(-c3cccc([N+](=O)[O-])c3)n[nH]2)c1O	TEAD-YAP block 72
NC(=O)c1ccc(N=Cc2cc(Br)ccc2O)cc1	none
NC(=O)c1ccccc1Nc1ccnc(Nc2ccc(N3CCOCC3)cc2F)c1	TEAD-YAP block 38
O=S(=O)(c1cccc(Cl)c1)N1CCC(c2nc3ccccc3[nH]2)CC1	none
